Records with an inconclusive call do not appear. Activity calls are given as the source filed them. Unless noted, the call rests on the fitted dose curve; in most records, active means well fitted curve in the direction sought with a large enough effect; inconclusive means small, poorly fitted or top-dose-only effect, or another doubt; inactive means no such curve, though single readings can be large; an effect the other way counts as inactive or inconclusive.
What was measured:
[1] = molecular target: Cytochrome P450 1A2 (Homo sapiens) (UniProt P05177); assay: p450-cyp1a2 (AID 410; calls by dose curve; further: potency means the concentration at half of the fitted maximal effect;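 on activity change, negative = inhibition: -100% = full effect of reference inhibitor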)
How it was run: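 O-Demethylation of luciferin 6' methyl ether by human CYP1A2 is monitored as luciferase luminescence. Substrate sits at Km (100uM); enzyme is 20nM. Values are scaled to 57 uM furafylline as maximal inhibition.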

[2] = Stat Signaling Pathway (AID 446; active means well fitted curve in either direction with a large enough effect, not every such curve was filed as active;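 further: ME-180 cervical cancer cells given 40 pM IL-6 alongside compound; SIE-controlled beta-lactamase reporter measured as 460/530 nm FRET emission ratio; on the % scale 0 is the no-effect control and ±100 the full control effect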)
How it was run: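 Overnight-plated ME-180 cells bearing a STAT Inducible Element beta-lactamase reporter; 5 h co-exposure to compound and 40 pM IL-6; values normalized to 300 pM IL-6 and 125 nM JAK inhibitor controls.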

7G8 = assay: qHTS profiling for inhibitors of Plasmodium falciparum proliferation (AID 504749); further: nearly all actives have a fitted effect of over 60% in size; further: potency means the concentration at half of the fitted maximal effect; conditions: P. falciparum in erythrocytes, SYBR Green DNA, 72 h; series mostly up to 12.8 µM
How it was run: (§1)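 Quantitative HTS: compounds pinned into medium, infected erythrocytes added (0.3% parasitemia, 2.5% hematocrit), 72 h culture at 37 C under 5% CO2. Saponin/Triton lysis with SYBR Green I, overnight RT, then fluorescence read.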

ATS189 = assay: as above; conditions: P. falciparum in erythrocytes, SYBR Green DNA, 72 h; series mostly up to 12.8 µM
How it was run: as §1

ATS95 = assay: as above; conditions: P. falciparum in erythrocytes, SYBR Green DNA, 72 h; series mostly up to 12.8 µM
How it was run: as §1

CP203 = assay: as above; conditions: P. falciparum in erythrocytes, SYBR Green DNA, 72 h; series mostly up to 12.8 µM
How it was run: as §1

CP215 = assay: as above; conditions: P. falciparum in erythrocytes, SYBR Green DNA, 72 h; series mostly up to 12.8 µM
How it was run: as §1

CP335 = assay: as above; conditions: P. falciparum in erythrocytes, SYBR Green DNA, 72 h; series mostly up to 12.8 µM
How it was run: as §1

[3] = molecular target: Glucocorticoid receptor (Homo sapiens) (UniProt P04150); assay: GR-EFC Redistribution (AID 451; calls by dose curve; further: potency means the concentration at half of the fitted maximal effect); conditions: CHO-K1 GR-EFC translocation, beta-gal luminescence, 2 h
How it was run: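 CHO-K1 cells stably expressing nuclear-localized β-gal enzyme acceptor and GR fused C-terminally to the enzyme donor fragment; ligand-driven nuclear translocation restores β-gal by complementation. Compounds titrated up to 46 uM final, 2 h at 37 °C; luminescence read.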

CP286 = assay: qHTS profiling for inhibitors of Plasmodium falciparum proliferation (AID 504749); further: nearly all actives have a fitted effect of over 60% in size; further: potency means the concentration at half of the fitted maximal effect; conditions: P. falciparum in erythrocytes, SYBR Green DNA, 72 h; series mostly up to 12.8 µM
How it was run: as §1

DIV14 = assay: as above; conditions: P. falciparum in erythrocytes, SYBR Green DNA, 72 h; series mostly up to 12.8 µM
How it was run: as §1

DIV17 = assay: as above; conditions: P. falciparum in erythrocytes, SYBR Green DNA, 72 h; series mostly up to 12.8 µM
How it was run: as §1

GB4 = assay: as above; conditions: P. falciparum in erythrocytes, SYBR Green DNA, 72 h; series mostly up to 12.8 µM
How it was run: as §1

W2 = assay: as above; conditions: P. falciparum in erythrocytes, SYBR Green DNA, 72 h; series mostly up to 12.8 µM
How it was run: as §1

[4] = NFAT Signaling Pathway (AID 444; active means well fitted curve in either direction with a large enough effect, not every such curve was filed as active;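 further: carbachol stimulus at about its EC50 of 1 µM final; on the % scale 0 is the no-effect control and ±100 the full control effect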); conditions: Jurkat NFAT-bla M1, carbachol, beta-lactamase ratio, 5 h; at 17.2 µM (top of the series) unless noted
How it was run: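 Jurkat cells carrying an NFAT-driven β-lactamase reporter and co-transfected muscarinic M1 receptor were treated with compound plus carbachol (1 uM final, an EC50 level) for 5 h at 37 °C. CCF4 loading followed for 1 h at RT; 460/530 nm ratio gave %activity.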

[5] = molecular target: Cytochrome P450 2C19 (Homo sapiens) (UniProt P33261); assay: qHTS Assay for Inhibitors and Substrates of Cytochrome P450 2C19 (AID 899); further: on the % scale 0 is the no-effect control and ±100 the full control effect; nearly all actives have a fitted effect of over 60% in size
How it was run: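 In 50mM KPO4, the reaction held 5nM enzyme and KM-level (10uM) Luciferin-H EGE; it ran 60 min at 37C after NADPH regeneration and a 10 min compound preincubation. Luminescence values were scaled to 57uM ketoconazole as complete inhibition.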

[6] = molecular target: DNA dC->dU-editing enzyme APOBEC-3G (Homo sapiens) (UniProt Q9HC16); assay: qHTS for inhibitors of Vif-A3G interactions: Validation (AID 588379); further: 0% is about no effect
How it was run: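 Yellow fluorescence (Ex 488, Em 500-530) of Vif-coexpressing HeLa A3G-eYFP cells, scanned by Acumen cytometer, reports blocked A3G degradation. Cells plated at 700/well overnight at 37 deg C before compound addition, then a further overnight compound incubation at 37 deg C.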

[7] = molecular target: Glucocorticoid receptor (Homo sapiens) (UniProt P04150); assay: GR-GFP Redistribution (AID 450;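 active means compounds whose dose series gives a full or clear partial fitted curve of increased nuclear translocation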; further: potency means the concentration at half of the fitted maximal effect); conditions: U2OS GR-GFP nuclear translocation, laser cytometry, 2 h
[8] = molecular target: ATP-dependent 6-phosphofructokinase (Trypanosoma brucei brucei) (UniProt O15648); assay: qHTS Assay to Find Inhibitors of T. brucei phosphofructokinase: hit validation (AID 492961);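 further: luminescence reports ADP formed as PFK phosphorylates fructose-6-phosphate with ATP; on the % scale 0 is the no-effect control and ±100 the full control effect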
How it was run: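 Reaction: 0.1 M triethanolamine pH 8.0, 5 mM MgCl2, F6P 0.5 mM, ATP 0.1 mM, PFK 1.25 nM, 45 min RT. Read-out: ADP-Glo luminescence. Analysis: concentration-response fits, classed by r2 and efficacy.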

[9] = S16 Schwann cell PMP22 intronic element firefly luciferase assay (AID 624032);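 further: plate controls were DMSO for no effect and PTC124 positive control mean for full effect; nearly all actives have a fitted effect of over 30% in size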
How it was run: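 Rat S16 Schwann cells stably carrying a PMP22 intronic element-driven Fluc reporter were seeded overnight, then exposed to compounds for 24 h at 37 °C. Luminescence was normalized to PTC124 (positive control) and DMSO (0% activity).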

Sequence of Glucocorticoid receptor (Homo sapiens) (P04150 whole entry, looked up, the tested form may be a part): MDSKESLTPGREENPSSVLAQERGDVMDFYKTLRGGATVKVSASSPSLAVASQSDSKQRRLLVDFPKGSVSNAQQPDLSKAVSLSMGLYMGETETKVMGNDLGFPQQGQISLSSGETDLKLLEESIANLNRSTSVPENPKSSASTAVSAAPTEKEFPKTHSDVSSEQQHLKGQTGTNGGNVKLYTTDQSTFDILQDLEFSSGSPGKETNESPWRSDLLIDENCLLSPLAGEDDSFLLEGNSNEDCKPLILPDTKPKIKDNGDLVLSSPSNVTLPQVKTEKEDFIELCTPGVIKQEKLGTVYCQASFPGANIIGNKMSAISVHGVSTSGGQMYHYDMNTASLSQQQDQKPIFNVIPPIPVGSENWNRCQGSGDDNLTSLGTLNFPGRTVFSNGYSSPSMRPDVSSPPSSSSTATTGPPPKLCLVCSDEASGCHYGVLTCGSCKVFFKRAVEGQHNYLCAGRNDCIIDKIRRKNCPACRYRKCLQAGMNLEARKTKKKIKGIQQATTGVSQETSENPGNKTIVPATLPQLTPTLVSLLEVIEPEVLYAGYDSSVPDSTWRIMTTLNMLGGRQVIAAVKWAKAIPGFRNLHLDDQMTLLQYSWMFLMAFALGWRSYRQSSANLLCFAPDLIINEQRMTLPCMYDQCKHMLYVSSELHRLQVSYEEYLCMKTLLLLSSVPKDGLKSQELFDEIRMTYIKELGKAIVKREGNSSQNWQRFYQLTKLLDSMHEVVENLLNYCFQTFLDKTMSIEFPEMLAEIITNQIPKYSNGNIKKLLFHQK
Sequence of DNA dC->dU-editing enzyme APOBEC-3G (Homo sapiens) (Q9HC16 whole entry, looked up): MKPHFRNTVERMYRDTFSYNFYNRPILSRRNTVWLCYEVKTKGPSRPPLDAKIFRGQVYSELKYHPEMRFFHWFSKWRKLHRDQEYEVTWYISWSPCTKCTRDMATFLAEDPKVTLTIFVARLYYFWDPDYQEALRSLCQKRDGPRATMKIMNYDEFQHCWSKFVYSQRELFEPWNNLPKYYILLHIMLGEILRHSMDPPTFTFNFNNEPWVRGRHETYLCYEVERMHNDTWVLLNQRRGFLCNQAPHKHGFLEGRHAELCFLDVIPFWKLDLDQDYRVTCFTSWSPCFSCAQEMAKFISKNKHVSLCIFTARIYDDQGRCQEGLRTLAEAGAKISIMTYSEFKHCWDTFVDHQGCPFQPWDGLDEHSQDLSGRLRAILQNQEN
Sequence of Cytochrome P450 1A2 (Homo sapiens) (P05177 whole entry, looked up): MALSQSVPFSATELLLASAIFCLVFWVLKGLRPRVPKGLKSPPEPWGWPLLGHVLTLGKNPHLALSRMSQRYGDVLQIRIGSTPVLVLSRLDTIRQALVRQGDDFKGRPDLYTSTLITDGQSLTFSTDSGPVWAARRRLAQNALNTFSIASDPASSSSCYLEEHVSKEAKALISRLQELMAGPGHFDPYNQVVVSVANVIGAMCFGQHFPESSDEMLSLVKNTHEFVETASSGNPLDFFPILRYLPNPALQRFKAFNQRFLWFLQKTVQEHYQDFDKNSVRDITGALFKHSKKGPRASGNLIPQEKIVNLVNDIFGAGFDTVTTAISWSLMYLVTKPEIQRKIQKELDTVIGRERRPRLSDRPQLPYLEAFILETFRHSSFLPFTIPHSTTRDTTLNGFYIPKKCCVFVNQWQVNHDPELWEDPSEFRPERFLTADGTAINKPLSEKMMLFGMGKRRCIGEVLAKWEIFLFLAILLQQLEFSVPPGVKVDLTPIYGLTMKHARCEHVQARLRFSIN
Sequence of Cytochrome P450 2C19 (Homo sapiens) (P33261 whole entry, looked up): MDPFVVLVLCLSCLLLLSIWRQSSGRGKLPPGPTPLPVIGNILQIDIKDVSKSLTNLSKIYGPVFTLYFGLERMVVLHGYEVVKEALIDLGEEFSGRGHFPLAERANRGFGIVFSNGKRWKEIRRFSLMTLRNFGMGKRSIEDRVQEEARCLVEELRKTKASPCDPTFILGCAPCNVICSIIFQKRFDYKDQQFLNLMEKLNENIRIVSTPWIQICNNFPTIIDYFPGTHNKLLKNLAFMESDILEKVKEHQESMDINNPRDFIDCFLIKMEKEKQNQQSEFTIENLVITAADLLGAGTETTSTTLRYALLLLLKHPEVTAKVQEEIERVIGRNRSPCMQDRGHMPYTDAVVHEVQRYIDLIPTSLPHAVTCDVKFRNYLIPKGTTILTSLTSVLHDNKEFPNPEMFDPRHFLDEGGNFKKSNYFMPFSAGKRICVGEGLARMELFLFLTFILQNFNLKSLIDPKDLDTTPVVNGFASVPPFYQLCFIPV
Sequence of ATP-dependent 6-phosphofructokinase (Trypanosoma brucei brucei) (O15648 whole entry, looked up): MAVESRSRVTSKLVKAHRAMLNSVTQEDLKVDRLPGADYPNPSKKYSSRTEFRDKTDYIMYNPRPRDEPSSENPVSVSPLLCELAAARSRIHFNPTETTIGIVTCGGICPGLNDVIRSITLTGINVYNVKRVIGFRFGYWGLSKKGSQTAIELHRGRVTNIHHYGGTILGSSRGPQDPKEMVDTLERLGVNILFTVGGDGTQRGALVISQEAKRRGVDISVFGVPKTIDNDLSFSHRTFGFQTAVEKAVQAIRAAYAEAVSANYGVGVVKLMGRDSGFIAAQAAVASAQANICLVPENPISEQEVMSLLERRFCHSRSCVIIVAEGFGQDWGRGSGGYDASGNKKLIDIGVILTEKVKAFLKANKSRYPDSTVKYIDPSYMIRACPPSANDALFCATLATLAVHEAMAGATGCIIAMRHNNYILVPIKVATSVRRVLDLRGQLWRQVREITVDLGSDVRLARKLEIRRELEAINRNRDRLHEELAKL

O=C(OC[C@@H](O)CO)c1ccccc1Nc1ccnc2cc(Cl)ccc12
inactive: outcome [2] | Potency (ATS189) | Potency (ATS95) | Potency (CP203) | Potency (CP215) | Potency (CP335)
active: Potency [1] 5.01 µM | Potency (7G8) 3.98 µM

C=Cc1c(C)c2cc3nc(cc4[nH]c(cc5nc(cc1[nH]2)C(C)=C5CCC(=O)O)c(CCC(=O)OC)c4C)[C@@]1(C)C3=CC=C(C(=O)OC)[C@H]1C(=O)OC (tested in a mixture with another compound)
active: Potency [1] 3.98 µM | Potency (7G8) 0.355 µM | Potency (ATS189) 7.08 µM | Potency (ATS95) 7.94 µM | Potency (CP286) 4.47 µM | Potency (CP335) 3.79 µM | Potency (DIV14) 8.49 µM | Potency (DIV17) 7.57 µM | Potency (GB4) 12 µM | Potency (W2) 1.69 µM
inactive: Potency [3] > 20.6 µM

CCN1CCC[C@@H](OC(=O)C(c2ccccc2)c2ccccc2)C1
active: activity change, negative = inhibition [4] -80.8% | Potency (W2) 1.44 µM
inactive: Potency [3] > 20.6 µM | Potency (ATS95) | Potency (CP286)

COC(=O)C1=C(C)NC(C)=C(C(=O)OCCN(C)Cc2ccccc2)[C@H]1c1cccc([N+](=O)[O-])c1
inactive: outcome [2] | Potency [3] > 20.6 µM

NCCC(=O)N[C@@H](Cc1cnc[nH]1)C(=O)O
inactive: Potency [1] | Potency [5] | outcome [6]

CCC(C)(C)C(=O)O[C@@H]1C[C@H](C)C=C2C=C[C@H](C)[C@@H](CC[C@H]3C[C@@H](O)CC(=O)O3)[C@H]21
inactive: activity change, negative = inhibition [4] 7.6% | outcome [2] | Potency [7] > 20.6 µM | Potency [3] > 20.6 µM | outcome [8] | Potency [9] | Potency (ATS189) | Potency (ATS95) | Potency (CP203) | Potency (CP215) | Potency (CP286) | Potency (DIV14) | Potency (DIV17)

CCO[C@H]1O[C@@H]([C@H](COCc2ccccc2)OCc2ccccc2)[C@@H](OCc2ccccc2)[C@H]1O
inactive: activity change, negative = inhibition [4] -29.7% | outcome [2] | Potency [7] > 20.6 µM | Potency [3] > 20.6 µM | outcome [8] | Potency (ATS95) | Potency (CP203) | Potency (CP286) | Potency (CP335)

COc1cc2ccc(=O)oc2c(O)c1O
active: Potency [1] 12.6 µM
inactive: Potency [7] > 46 µM | Potency [3] > 46 µM | outcome [6]

C/C(=C\CNc1ncnc2nc[nH]c12)CO
inactive: Potency [5]

CC/C=C\C[C@H]1C(=O)CC[C@@H]1CC(=O)O
inactive: Potency [5]

C[C@]12CCC(=O)C=C1CCC1C2C(=O)C[C@]2(C)C1CC[C@]2(O)C(=O)CO (stereo partly drawn)
inactive: Potency [9] | Potency (7G8) | Potency (ATS189) | Potency (ATS95) | Potency (CP203) | Potency (CP215) | Potency (CP286) | Potency (CP335) | Potency (DIV17) | Potency (GB4) | Potency (W2)

COC(=O)[C@H]1[C@@H]2C[C@@H]3c4[nH]c5ccccc5c4CCN3C[C@H]2CC[C@H]1O
inactive: outcome [6]

O=c1c(-c2ccc(O[C@@H]3O[C@H](CO)[C@@H](O)[C@H](O)[C@H]3O)cc2)coc2cc(O)cc(O)c12
inactive: outcome [6]

CC1(C)S[C@H]2C(NC(=O)[C@@H](N)c3ccc(O)cc3)C(=O)N2[C@@H]1C(=O)O (stereo partly drawn)
inactive: outcome [8] | Potency [9] | Potency (7G8) | Potency (ATS189) | Potency (ATS95) | Potency (CP203) | Potency (CP215) | Potency (CP286) | Potency (CP335) | Potency (DIV14) | Potency (DIV17) | Potency (GB4) | Potency (W2)

CCC(C)C(=O)OC1CC(O)C=C2C=CC(C)C(CCC(O)CC(O)CC(=O)O)C21 (stereo not drawn)
inactive: Potency [9] | Potency (ATS95) | Potency (CP203) | Potency (CP215) | Potency (CP286) | Potency (CP335) | Potency (DIV14) | Potency (DIV17) | Potency (GB4) | Potency (W2)

CC1(C)OC2CC(=O)OC[C@@]23C1CC(=O)[C@]1(C)C3CC[C@@]2(C)C(c3ccoc3)OC(=O)C3O[C@@]321 (stereo partly drawn)
inactive: Potency [9] | Potency (7G8) | Potency (ATS189) | Potency (ATS95) | Potency (CP203) | Potency (CP215) | Potency (CP286) | Potency (CP335) | Potency (DIV14) | Potency (DIV17) | Potency (GB4)

CC(=O)[C@]1(O)CCC2C3C=C(Cl)C4=CC(=O)C5CC5[C@@]4(C)C3CC[C@]21C (stereo partly drawn)
inactive: outcome [8] | Potency [9] | Potency (ATS189) | Potency (ATS95) | Potency (CP203) | Potency (CP215) | Potency (CP286) | Potency (CP335) | Potency (DIV14) | Potency (DIV17) | Potency (GB4) | Potency (W2)

COC1OC(CO)C(OC2OC(C(=O)O)C(OC3OC(COS(=O)(=O)O)C(OC4OC(C(=O)O)C(OC5OC(CO)C(OC6OC(C(=O)O)C(OC7OC(COS(=O)(=O)O)C(OC8OC(C(=O)O)=C[C@H](O)C8OS(=O)(=O)O)C(O)C7NC(C)=O)[C@@H](O)C6O)C(O)C5NC(C)=O)[C@@H](O)C4O)C(O)C3NC(C)=O)[C@@H](O)C2O)C(O)C1NC(C)=O (stereo partly drawn)
inactive: outcome [8] | Potency [9] | Potency (CP203)
active: Potency (7G8) 7.08 µM | Potency (W2) 6.75 µM

CC(C)CCCC(C)C1CCC2C3CC=C4CC(O)CCC4(C)C3CCC12C (stereo not drawn)
inactive: outcome [6]

N[C@H](Cc1ccc(O)cc1)C(=O)O
inactive: outcome [6]

From PubChem BioAssay (NCATS)
